Reference: PubChem BioAssay AID1346378 (National Center for Advancing Translational Sciences (NCATS), 2018)
The whole screen tested about 420,000 compounds, of which about 540 (0.13%) were called active. No stated cut-off is given here; in the data, active means activity change below about -50%; inconclusive means mostly about -30% to -49%; inactive means weaker than that. The entries come from a sample that favours actives as a whole.

These compounds were tested against Phosphatidylinositol 4-kinase type 2-alpha (Homo sapiens) (UniProt Q9BTU6) (assay: qHTS for small molecular inhibitors of PI4K2A). Settings: purified PI4K2A, ADP-Glo luminescence, 1 h; at 76.9 µM, stronger effect = lower value.
Chain of Phosphatidylinositol 4-kinase type 2-alpha (Homo sapiens) (Q9BTU6 whole entry, looked up): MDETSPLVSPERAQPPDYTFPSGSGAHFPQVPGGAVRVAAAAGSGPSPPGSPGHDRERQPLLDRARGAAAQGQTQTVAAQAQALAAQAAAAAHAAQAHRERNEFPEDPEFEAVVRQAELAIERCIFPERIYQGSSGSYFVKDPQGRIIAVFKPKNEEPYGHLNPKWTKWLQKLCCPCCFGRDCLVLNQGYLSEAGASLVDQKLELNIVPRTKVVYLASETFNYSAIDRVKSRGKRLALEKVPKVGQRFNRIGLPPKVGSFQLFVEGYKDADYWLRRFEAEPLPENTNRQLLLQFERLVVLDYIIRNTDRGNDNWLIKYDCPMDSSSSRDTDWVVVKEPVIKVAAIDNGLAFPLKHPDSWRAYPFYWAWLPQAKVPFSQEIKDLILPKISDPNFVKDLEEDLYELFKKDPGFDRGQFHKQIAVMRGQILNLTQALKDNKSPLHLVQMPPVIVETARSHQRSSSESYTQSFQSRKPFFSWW
Description: The phosphatidylinositol 4-phosphate (PI4P) is emerging as a key regulator of lipid transfer in ER-membrane contact sites. The four different phosphatidylinositol 4-kinase (PI4K) enzymes generate PI4P in different membrane compartments supporting distinct cellular processes many of which are crucial for the maintenance of cellular integrity but also hijacked by intracellular pathogens. The goal of this screening project is to search for small molecular inhibitors of PI4K2A based on a high throughput screening strategy.The ADP-Glo assay was used as a starting point to develop a miniaturized version for HTS applications. To implement the HTS screen, the PI4K ADP-Glotrade mark Kinase assay (Promega, V9102) was miniaturized for the 1536-well format used at NCGC.
For the robotic screening, the ADP-Glo assay using the ADP-Glotrade mark Kinase Assay kit from Promega was miniaturized and optimized on 1536-well white solid bottom plates (Greiner Bio-one). The substrate, 1.2 mM PI, prepared in the assay buffer (40mM Tris pH7.5, 20mM MgCl2, 1mM EGTA, 0.4% Triton X-100, 0.5mM DTT, 0.5mg/ml BSA) and PI4K2A enzyme, diluted also in the assay buffer to 4ug/mL, were dispensed onto the plates in equal volumes (1microl/well), pinned with 23 nL/well tested compounds or control followed by dispensation of 1microl/well 300microM ATP. The plates were incubated for one hour. Then, 2 µL/well of ADP-Glo reagent was added and incubated for 40 minutes. Next, 4microL/well of Kinase Detection Buffer was added to the plates and incubated for additional 40 minutes. All incubation steps were performed at ambient temperature. The resulting luminescence signal was measured on Viewlux plate reader (PerkinElmer). Adenosine, a partial non-specific inhibitor, was used as a positive control at 100microM final concentration to assess the assay's quality and plate-to-plate reproducibility. We also used "no enzyme" control to gauge the assay's maximal potential inhibition (IC100).
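Wherever activity change, negative = inhibition is given: -100% = wells without enzyme as full effect.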

Row | SMILES | activity change, negative = inhibition
1 | CCCOC(=O)c1cncn1C(C)c1ccccc1 (stereo not given) | -0.694% (inactive)
2 | CO[C@]12CC[C@@]3(C[C@@H]1[C@](C)(O)C(C)(C)C)[C@@H]1Cc4ccc(O)c5c4[C@@]3(CCN1CC1CC1)[C@H]2O5 | inactive
3 | C=CCN1C(=O)NC(=O)/C(=C/c2ccc(OCC(=O)Nc3ccc(C)cc3)cc2)C1=O | -53.5% (active)
4 | C=CCN(CC=C)C(=O)Nc1ccc(OCC)cc1 | 7.59% (inactive)
5 | CCC(=O)c1ccc(OCC(=O)N2CCN(CC(=O)Nc3ccc(C)cc3)CC2)cc1 | -4.83% (inactive)
